# Source: PubChem
# Compounds with a hit are over-represented: about 4.2% of the library has one in this group of screens.
# DAX1 inh = blocks DAX1 repression of SF-1 activated StAR promoter; HEK293T StAR-luciferase reporter, SF-1/DAX-1 repression relief; inhibition, % at 6.8 µM; actives 1.1% (n = 370,000);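 active = inhibition above the mean over all tested compounds plus 3 SD, cut at about 3.6% in these data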;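 also: 0% = DAX-1 cells with DMSO and 100% = cells lacking DAX-1 with DMSO; higher inhibition means more luminescence from relief of DAX-1 repression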
# hgDAF12 agonist = agonists of H. glycines DAF-12 nuclear receptor. HEK293 GAL4-hgDAF12 UAS-luciferase reporter, agonist luminescence; normalized to butyrate control. activation, % at 6.8 µM. actives 1.8% (n = 370,000);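 active = activation above a cutoff set at the mean of all screened compounds plus 3 SD, cut at about 10% in these data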;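 also: 0% = DMSO wells and 100% = sodium butyrate wells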
# SMARCA2 act = activators of SMARCA2 function | activation, % at 9.1 µM | actives 1% (n = 370,000) | MG213 cells, MMTV-luciferase reporter, dexamethasone, overnight; in the data active = activation above about 7.8%;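 also: 0% = vehicle wells and 100% = reference activator wells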
# ssDAF-12 act = activators of S. stercoralis DAF-12 nuclear receptor; HEK293 ssDAF-12/GRIP1 lit1-tk-luc reporter, luminescence; % of 3 µM dafachronic acid response; activation, % at 6.8 µM; actives 1% (n = 370,000);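 active = activation above the mean over all tested compounds plus 3 SD, cut at about 0.9% in these data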;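 also: 0% = DMSO-only wells and 100% = 3 µM delta7-dafachronic acid wells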
# hcDAF12 agonist = H. contortus DAF-12 activation, primary screen; actives 1.4% (n = 370,000); activation, % at 6.8 µM; HEK293 hcDAF-12 lit1-tk-luc reporter, luminescence; 0% DMSO, 100% Δ7-dafachronic acid;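 active = activation above the mean of all tested compounds plus 3 SD, cut at about 5.5% in these data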;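 also: 100% = response to 3 µM Δ7-dafachronic acid high control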
# Starred values were filed as active, the others as inactive; . = no result given.
SMILES,DAX1 inh,hgDAF12 agonist,SMARCA2 act,ssDAF-12 act,hcDAF12 agonist
COc1cc2c(c(OC)c1OC)-c1ccc(NCc3ccccc3)c(=O)cc1C(NC(C)=O)CC2 (stereo not drawn),4.0*,-5,8,-1,0
Cc1ccc(-n2nnnc2SCn2nnc3ccccc3c2=O)cc1,0,13*,4,0,1
NC(=O)C1CC(=O)N(c2ccc(OCc3ccc(Cl)cc3)cc2)C1 (stereo not drawn),3,12*,3,1,3
O=C(CSc1nc2ccccc2c(=O)n1-c1ccc(Cl)cc1)N/N=C/C=C/c1ccccc1[N+](=O)[O-],-1,4,-4,-1,5.8*
CCN(C(=O)Cn1nnc(-c2ccncc2)n1)c1ccccc1,-1,1,-6,-1,-2
Cc1nn(-c2ccccc2)c(C)c1/C=N/O,0,1,2,-1,-1
CCc1ccc(NC(=O)Nc2ccc3c(c2)CCC3)cc1,3.7*,4,4,-1,0
CSc1nsc(SCC(=O)Nc2ccccc2C(=O)O)n1,0,0,-1,1.1*,3
Fc1c(F)c(F)c(N/N=C/c2c[nH]c3ccccc23)c(F)c1F,0,-2,-4,-1,6.3*
CNc1nnc(-c2ccc(N(C)C)cc2)s1,5.8*,11*,4,0,4
Cc1cccc(C)c1OCc1cc(C(=O)N2CCCC2c2nonc2C)no1 (stereo not drawn),-1,-1,-1,-1,0
COC(=O)[C@]12CCCCC=C1N(Cc1ccccc1)C(=O)[C@H](CC(=O)N1CCCCC1)C2,-1,0,-1,-1,-2
Cc1ccc(CNC(=O)O[C@H]2CC[C@@]34CCCN3C(=O)CCC[C@H]4C2)cc1,.,2,.,-2,-2
CC1CCN(C(=O)COc2ccc3ccccc3c2Br)CC1,4.2*,1,2,0,0
Cc1ccc(-c2nnc3n2N=C(c2ccc4ccccc4c2)CS3)cc1,-3,0,-4,-2,2
CC(C)c1ccc(/C=C2\SC(=O)N(CC(=O)NC3CCS(=O)(=O)C3)C2=O)cc1 (stereo not drawn),3,11*,3,-1,2
CCOc1cc(N2CCOCC2)c(OCC)cc1NC(=O)Cn1cnnn1,1,-1,0,-1,0
CC(C)c1ccc(N(C(=O)c2csnn2)C(C(=O)NC(C)(C)C)c2ccncc2)cc1 (stereo not drawn),1,17*,2,0,6.3*
COC(=O)c1scc(C)c1NC(=O)C1CCCCC1,-1,-1,-2,0,0
O=C(CSc1nnc(-c2cccnc2)o1)Nc1ccc(F)cc1,1,1,0,-1,-2
CC(C)c1ccc(CN(C(=O)c2cc3ccccc3oc2=O)C2CCS(=O)(=O)C2)cc1 (stereo not drawn),0,1,3,-1,0
Cc1cccnc1NC(=O)c1ccc2c(c1)OCO2,1,2,-1,-1,3
CCc1nnc(NC(=O)c2ccc3c(=O)n4c(nc3c2)CCC4)s1,4.4*,4,2,-1,1
COc1ccc(C(=O)/C=C\c2ccc(NC(=O)c3cccs3)cc2)cc1,-1,0,-2,0,6.5*
C/C(=N\O)c1ccc2c3c([nH]c2c1)CCCC3,0,11*,4,-1,-1
SMILES,DAX1 inh,hgDAF12 agonist,SMARCA2 act,ssDAF-12 act,hcDAF12 agonist
CN(C)c1ccc(NC(=O)CN2CCc3ccccc3C2)cc1,1,5,7,0,5.7*
COC(=O)c1ccc2nc(-c3ccco3)c(Cc3ccccc3C(F)(F)F)n2c1,-1,-5,-2,-1,-1
COc1ccc(C(=O)Nc2nc3ccccc3s2)cc1,1,7,1,0,3
Cc1ccc2nc(-c3ccc(Cl)cc3)c(Cc3ccsc3)n2c1,3,13*,7.8*,1,2
COc1ccccc1C(=O)NCCC(=O)Nc1ccc(C)cn1,3,1,0,0,5.7*
CC(C)(C)OC(=O)N1CCC2CCN(S(=O)(=O)c3ccccc3)CC21 (stereo not drawn),0,-3,-2,-1,-1
CC(CCN1CCC(C(O)(c2ccccc2)c2ccccc2)CC1)Oc1ccc(C#N)cc1F (stereo not drawn),0,-3,1,-1,6.0*
CN1C(=O)[C@@](O)(c2cccn2C)c2cc(Cl)ccc21,0,-1,-2,0.9*,-2
Cc1nc2ccccc2nc(C)c1=NOCc1ccc(C#N)cc1,2,11*,0,0,4
O=[N+]([O-])c1ccccc1NCc1c(O)ccc2ccccc12,0,-1,-2,1.6*,6.3*
NC(c1csc(NC(=O)Nc2ccc(OC(F)(F)F)cc2)n1)C1CCCCC1 (stereo not drawn),-1,1,-2,-1,-1
CCc1ccc2c(c1)/C(=N/N(C)C(=S)NC)C(=O)N2,2,4,0,-1,6.4*
CCn1c(=O)c2cc(C(=O)N3CCN(C)CC3)sc2c2ccccc21,0,-3,0,0,-1
O=[N+]([O-])c1ccc(O)c(Nc2ncnc3ccccc23)c1,1,-2,-4,1.1*,3
C[C@H]1C(=O)CC[C@@]23CCCN2C(=O)CCC[C@@H]13,.,-1,.,-2,-1
CC(C)[C@@H](C)/C=C/[C@@H](C)[C@H]1CC[C@@H]2[C@]1(C)CCC1[C@]23C=C[C@]2(C[C@@H](O)CC[C@]12C)N(C(=O)Cc1ccccc1)O3 (stereo partly drawn),0,-3,4,-1,-1
COc1ccc(C(=O)Nc2nccs2)cc1OC,0,7,4,-1,0
Cc1cccc(NC(=O)CCC2CCN(C(=O)C3CC=CCC3)CC2)c1 (stereo not drawn),-3,0,-1,-2,-2
COC(=O)C1=C(C)N(Cc2ccc(F)cc2)C(=S)NC1c1ccccc1 (stereo not drawn),-1,-1,0,-1,0
COc1cc(C(=O)NC2CCCCN(Cc3cccc(C(F)(F)F)c3)C2=O)cc(OC)c1OC (stereo not drawn),-1,2,-1,-2,-3
O=C(O)c1cc(=O)c2c(Cl)cc(Cl)cc2[nH]1,0,2,-1,-1,0
C[C@@H]1OCN(C)[C@H]2C[C@H]3c4[nH]c5cccc(-c6ccccc6)c5c4CCN3C[C@@H]12,0,3,-2,-1,-2
Cc1cc2ccccc2nc1-c1ccccc1F,-2,6,1,-1,-2
Cc1cc(/C=C(\C#N)C(=O)NCc2cccs2)c(C)n1-c1ccccc1F,1,7,6,1.1*,4
COc1ccc([N+](=O)[O-])cc1N(CC(O)CN(C)C)S(=O)(=O)c1ccccc1 (stereo not drawn),0,-1,-2,-1,1
Cc1ccccc1CN1CCCCC(NC(=O)c2ccccc2)C1=O (stereo not drawn),-2,2,-2,-2,-1
